Here are results for 14 molecules from PubChem BioAssay (NCI).

Some test systems named below: DU-145 prostate; MALME-3M melanoma; MDA-MB-231 breast; RXF 393 renal; SF-268 CNS; SF-295 CNS; SF-539 CNS; UACC-257 melanoma; M14 melanoma.
Common to all, as to assay: NCI-60 one-dose screen, 48 h (100 = growth as untreated, 0 = no growth, -100 = all killed)
Common to all, as to conditions: 10 µM unless noted

This is part of a sample that, as a whole, favours compounds with a hit. Of some 83,000 tested, about 20% had one in any assay.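 Cell lines were cultured in 96-well plates, exposed to a single compound concentration, and assessed for percent growth 48 hours later.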 A number with no mark means an inactive call. Activity calls are given as the source filed them. The calls were made as follows: active = growth percent below 10; inactive = the rest.

As to `COc1cc(C(=O)Nc2cc3c(cc2Oc2cc(C)cc(C)c2)C(=O)N(C)[C@@H](CC(=O)N(C)O)C(=O)N3)c(Br)c(OC)c1OC`, the growth with DU-145 prostate is -31.7% (active); in the assay on MALME-3M melanoma it was -55.3% (active); in the assay on MDA-MB-231 breast, -34.3% (active); in the assay with RXF 393 renal, -56.7% (active); in the assay on SF-268 CNS, -27.1% (active); in the assay with SF-295 CNS, -34.6% (active). For the same molecule, the growth is -46.7% (active) with SF-539 CNS, -12.4% (active) in the assay on UACC-257 melanoma and -88.2% (active) in the assay on M14 melanoma.

With `CC(C)=CCC[C@](C)(O)[C@H]1CC[C@]2(C)[C@@H]1CC[C@@H]1[C@@]3(C)C/C(=C/c4ccccc4)C(=O)C(C)(C)[C@@H]3CC[C@]12C`, the growth is 85.3% with DU-145 prostate; 78.6% in the assay with MALME-3M melanoma; 85.5% in the assay on MDA-MB-231 breast; 95.3% in the assay on RXF 393 renal; 94.7% with SF-268 CNS; 109% in the assay on SF-295 CNS. Moreover, the growth with SF-539 CNS was 90.4%; in the assay with UACC-257 melanoma, 104%; in the assay with M14 melanoma it was 96.5%.

As for `COc1ccc(C(=O)CC#N)cc1`, the growth in the assay on DU-145 prostate is 107%; in the assay with MALME-3M melanoma, 123%; in the assay with MDA-MB-231 breast it was 96.8%; in the assay on RXF 393 renal it was 106%; in the assay on SF-268 CNS it was 107%; in the assay with SF-295 CNS, 131%. The growth was 121% in the assay on SF-539 CNS, 102% with UACC-257 melanoma and 110% in the assay on M14 melanoma.

With `CC(C)c1ccc(Nc2ccc3c(OCCCN4CCN(C)CC4)cccc3n2)cc1`, the growth with DU-145 prostate is 76.1%; with MALME-3M melanoma, 39.2%; with MDA-MB-231 breast, 51.8%; in the assay on RXF 393 renal, 48.9%; in the assay with SF-268 CNS it was 71.8%; in the assay on SF-295 CNS, 38.8%. The values for the growth with SF-539 CNS, in the assay on UACC-257 melanoma and in the assay with M14 melanoma were 73.5%, 71.9% and -67.6% (active), respectively.

For the molecule `COc1cc(C2=NN(C(C)=O)C(c3cc(OC)c(OC)c(OC)c3)C2)ccc1O` (stereo unspecified), the growth is -1.86% (active) with DU-145 prostate; 49.4% in the assay on MALME-3M melanoma; 4.4% (active) in the assay with MDA-MB-231 breast; -20.9% (active) in the assay on RXF 393 renal; 36.2% in the assay on SF-268 CNS; -55.6% (active) in the assay on SF-295 CNS. Moreover, the growth with SF-539 CNS was -30.7% (active); in the assay with UACC-257 melanoma, 60%; in the assay on M14 melanoma, -28.3% (active).

`COc1ccc(-c2nc([C@@H](C)Sc3nc(N)cc(N)n3)c(C)s2)cc1OCCN1CCOCC1`: the growth in the assay with DU-145 prostate is 111%; with MALME-3M melanoma, 102%; with MDA-MB-231 breast, 66.6%; with RXF 393 renal it was 96%; in the assay on SF-268 CNS, 102%; with SF-295 CNS, 97.6%. Besides, the growth is 111% in the assay on SF-539 CNS, 100% in the assay on UACC-257 melanoma and 114% in the assay with M14 melanoma.

As to `CCOC(=O)C1=C(CCl)NC(=O)NC1c1ccc2c(c1)OCO2` (stereo unspecified), the growth was 36.6% in the assay with DU-145 prostate; 18.5% in the assay with MALME-3M melanoma; 39.4% with MDA-MB-231 breast; 39.1% in the assay on RXF 393 renal; 66.9% with SF-268 CNS; 71.1% with SF-295 CNS. Also, the figures for the growth in the assay with SF-539 CNS, in the assay with UACC-257 melanoma and in the assay with M14 melanoma were 16.5%, 67.2% and 32.3%, respectively.

For `Cc1ccc(-c2csc(NC(=O)CSc3nc(-c4ccccc4)cc(=O)[nH]3)n2)cc1`, the growth in the assay with DU-145 prostate was 103%; with MALME-3M melanoma, 94.4%; with MDA-MB-231 breast it was 93.2%; with RXF 393 renal, 110%; with SF-268 CNS, 90.2%; in the assay on SF-295 CNS, 87.5%. The growth with SF-539 CNS is 97.7%; in the assay with UACC-257 melanoma it was 99.9%; in the assay on M14 melanoma, 105%.

For the molecule `O=C1CC(=O)OC(c2ccc([N+](=O)[O-])cc2)O1`, the growth in the assay with DU-145 prostate was 13.9%; with MALME-3M melanoma, -36.6% (active); with MDA-MB-231 breast, -3.22% (active); in the assay on RXF 393 renal, -91% (active); in the assay on SF-268 CNS it was 4.85% (active); in the assay with SF-295 CNS, 70.3%. Also, the growth in the assay with SF-539 CNS was -69.9% (active); in the assay with UACC-257 melanoma, -23.6% (active); in the assay on M14 melanoma, -64.4% (active).

In the case of `CN1[C@@H]2CC[C@H]1/C(=C\c1ccccc1)C(=O)/C2=C/c1ccccc1`, the growth in the assay with DU-145 prostate was 14.1%; in the assay on MALME-3M melanoma, 72.8%; with MDA-MB-231 breast it was 47.6%; with RXF 393 renal it was 43.4%; in the assay with SF-268 CNS, 38.3%; with SF-295 CNS it was 32.8%. Also, the growth is 43.1% in the assay with SF-539 CNS, 42.8% with UACC-257 melanoma and 43.4% in the assay on M14 melanoma.

`N#Cc1c(-c2ccccc2)nc2c(c(-c3ccccc3)nn2-c2ccccc2)c1-c1ccc(O)cc1`: the growth with DU-145 prostate is 49.4%; with MALME-3M melanoma, 43.8%; in the assay with MDA-MB-231 breast, 23.8%; with RXF 393 renal, -17.6% (active); in the assay with SF-268 CNS, 55.5%; with SF-295 CNS it was -43.1% (active). The figures for the growth with SF-539 CNS, in the assay on UACC-257 melanoma and with M14 melanoma were 23.3%, 71.3% and 56.4%, respectively.

Regarding `CCOc1ccc(Nc2nc(-c3ccc4c(c3)NC(=O)CO4)cs2)cc1`, the growth with DU-145 prostate is 77.2%; in the assay with MALME-3M melanoma it was 69.7%; in the assay with MDA-MB-231 breast, 58%; in the assay with RXF 393 renal, 87.3%; in the assay with SF-268 CNS, 87.1%; with SF-295 CNS, 158%. For the same molecule, the growth in the assay with SF-539 CNS was 78.2%; in the assay with UACC-257 melanoma, 33%; in the assay on M14 melanoma it was 68.2%.

Consider `COc1cc(-c2cc(-c3ccc(N(C)C)cc3)nc(N3CCOCC3)c2C#N)cc(OC)c1OC`, for which the growth was 52.4% in the assay with DU-145 prostate; 31.1% with MALME-3M melanoma; 25.2% in the assay on MDA-MB-231 breast; -43.2% (active) in the assay with RXF 393 renal; 36% in the assay on SF-268 CNS; -20.9% (active) with SF-295 CNS. Also, the growth was 47.3% with SF-539 CNS, 24.3% in the assay on UACC-257 melanoma and -61.5% (active) in the assay on M14 melanoma.

With `COc1cc2c(c(OC)c1OC)-c1ccc(NNC(=S)N(Cc3cccc(C[N+](Cc4cccc(CNC56CC7CC(CC(C7)C5)C6)c4)(Cc4cccc(CNC56CC7CC(CC(C7)C5)C6)c4)Cc4cccc(CN(C(=S)NNc5ccc6c(cc5=O)[C@@H](NC(C)=O)CCc5cc(OC)c(OC)c(OC)c5-6)C56CC7CC(CC(C7)C5)C6)c4)c3)C34CC5CC(CC(C5)C3)C4)c(=O)cc1[C@@H](NC(C)=O)CC2` (stereo partly specified), the growth is 21.3% with DU-145 prostate; -48.1% (active) in the assay on MALME-3M melanoma; -26.3% (active) in the assay with MDA-MB-231 breast; 20.2% with RXF 393 renal; 18.3% in the assay with SF-268 CNS; 20.3% in the assay on SF-295 CNS. The growth is 0.867% (active) in the assay on SF-539 CNS, 43.1% with UACC-257 melanoma and -53.4% (active) in the assay on M14 melanoma.
